Results taken from PubChem BioAssay (NCI).
The panel holds about 83,000 compounds, 20% with a hit somewhere; the sample as a whole holds those more often.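 Cells were grown in 96-well plates and exposed to the test compound at a single concentration for 48 hours; results are reported as percent growth, with values below 10 considered active.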 A number with no mark means an inactive call. Activity calls are given as the source filed them.

Columns and labels:
Experiment in all cases: NCI-60 one-dose screen, 48 h (100 = growth as untreated, 0 = no growth, -100 = all killed)
Conditions in all cases: 10 µM unless noted
NCI-H23 lung = tested on: NCI-H23 lung
NCI-H226 lung = tested on: NCI-H226 lung
NCI-H322M lung = tested on: NCI-H322M lung
HOP-62 NSCLC = tested on: HOP-62 NSCLC
NCI-H460 lung = tested on: NCI-H460 lung
HOP-92 NSCLC = tested on: HOP-92 NSCLC
NCI-H522 lung = tested on: NCI-H522 lung
A549/ATCC NSCLC = tested on: A549/ATCC NSCLC
786-0 renal = tested on: 786-0 renal
COLO 205 colon = tested on: COLO 205 colon
DU-145 prostate = tested on: DU-145 prostate
MALME-3M melanoma = tested on: MALME-3M melanoma
MDA-MB-231 breast = tested on: MDA-MB-231 breast
RXF 393 renal = tested on: RXF 393 renal
SF-268 CNS = tested on: SF-268 CNS
SF-295 CNS = tested on: SF-295 CNS
SF-539 CNS = tested on: SF-539 CNS
UACC-257 melanoma = tested on: UACC-257 melanoma
M14 melanoma = tested on: M14 melanoma

Structure (SMILES) | growth (NCI-H23 lung) | growth (NCI-H226 lung) | growth (NCI-H322M lung) | growth (HOP-62 NSCLC) | growth (NCI-H460 lung) | growth (HOP-92 NSCLC) | growth (NCI-H522 lung) | growth (A549/ATCC NSCLC) | growth (786-0 renal) | growth (COLO 205 colon) | growth (DU-145 prostate) | growth (MALME-3M melanoma) | growth (MDA-MB-231 breast) | growth (RXF 393 renal) | growth (SF-268 CNS) | growth (SF-295 CNS) | growth (SF-539 CNS) | growth (UACC-257 melanoma) | growth (M14 melanoma)
CCOc1ccc(-n2nc(C(=O)Nc3ccccc3)nc2-c2cc(OC)c(OC)c(OC)c2)cc1 | 66.6% | 80% | 67.6% | 55.7% | 27.9% | 46% | 22.8% | 41.4% | 69.4% | 22.1% | 89.6% | 54.5% | 43.9% | 69.2% | 76.5% | 34% | 62% | 66.4% | 38%
COc1cccc2c1C(=O)c1c(O)c3c(c(O)c1C2=O)C[C@](O)(C(=O)CO)C[C@H]3O[C@@H]1C[C@@H](NC(=O)CCCN(C)C2(c3ccc(F)cc3)CC3CCC2C3)[C@H](O)[C@@H](C)O1 (some centres undefined) | -59.7% (active) | 65.2% | 49.1% | 58.5% | -86.8% (active) | 48.7% | -82.7% (active) | -80.1% (active) | -94.2% (active) | -76.2% (active) | -48.4% (active) | -83.2% (active) | -76.4% (active) | -95.8% (active) | -82.4% (active) | -92.9% (active) | -81.6% (active) | -26.9% (active) | -86.8% (active)
CN(C)c1ccc(N=Nc2ccccn2)c(O)c1 | 16.1% | 14.4% | 21.9% | 7.8% (active) | 5.5% (active) | 57.9% | 27.1% | 11.8% | 15% | 17.3% | 21.6% | 13.8% | 36.7% | 46.3% | 14.6% | 19.9% | 0.733% (active) | -9.35% (active) | -2.06% (active)
Cc1cc2nc(NC(=O)CN3CCN(CCN4C(=O)c5cccc6cccc(c56)C4=O)CC3)sc2cc1C | 89% | 89.2% | 85.2% | 94.9% | 91.7% | 74.9% | 87.3% | 70.3% | 82.8% | 99.6% | 91.7% | 89.5% | 92.4% | 87.5% | 86.3% | 91.2% | 80.9% | 99.2% | 94.3%
CN1C(=O)C2(SCC(C(=O)NCc3ccccc3)N2C(=O)C2CCCCC2)c2ccccc21 (centres undefined) | 91% | 84.3% | 77.1% | 98.2% | 96% | 86.3% | 75.4% | 93.6% | 101% | 95.3% | 98% | 94.1% | 117% | 119% | 83.3% | 100% | 123% | 106% | 87.3%
Cc1cc(N2CCOCC2)nc(N[C@@H]2CCC[C@H](Nc3ccnc4cc(Cl)ccc34)C2)n1 | 62% | 34.2% | 27.2% | -15.2% (active) | 12.2% | -21.7% (active) | -26.8% (active) | 13.8% | -73% (active) | -82% (active) | 26.2% | -75.3% (active) | -53.7% (active) | -57.6% (active) | 19.1% | -66.2% (active) | -79.7% (active) | -86.4% (active) | -86.7% (active)
COc1ccc(CN2c3ccccc3Oc3ccccc32)cc1F | 71.8% | 101% | 91.5% | 52.1% | 47.6% | 66.6% | -13.2% (active) | 43.7% | 79.2% | 41.7% | 95.9% | 59.2% | 53.1% | 84.5% | 84.7% | 33% | 64.7% | 58.9% | 33.6%
c1ccc2[nH]c(-c3ccc(Nc4nc(N5CCCC5)nc5[nH]ncc45)cc3)nc2c1 | -11.3% (active) | 98.9% | 6.53% (active) | -36.6% (active) | -44.3% (active) | -56.4% (active) | -54.7% (active) | -42.4% (active) | -92.4% (active) | -75.9% (active) | -6.9% (active) | -71.5% (active) | -48.5% (active) | -81.5% (active) | -7.79% (active) | -63.3% (active) | -68.1% (active) | -90.5% (active) | -78% (active)
O=c1ccccc(-c2ccc(Br)cc2)c1O | 13.9% | 18.2% | 21.1% | 10.6% | 2.75% (active) | 58% | 19.2% | 11% | 8.52% (active) | 22.7% | 20.3% | 10.6% | 32.9% | 46.2% | 12.8% | 17.9% | -0.947% (active) | 1.13% (active) | -10.8% (active)
COc1cccc(NC(=O)c2sc3nc(C)c(C(C)=O)cc3c2N)c1 | 65.5% | 83.7% | 45.5% | 44.7% | 10.8% | 52% | 40.1% | 20.5% | 58.5% | -1.6% (active) | 23.3% | 71.2% | 58.5% | 51.6% | 69.8% | 29.9% | 32% | 60.1% | 23.7%
COc1ccccc1Nc1nc(-c2cc3cccc(C(F)(F)F)c3oc2=O)cs1 | 18.6% | 13.4% | 33% | 25.3% | 4.14% (active) | 26.9% | -16.5% (active) | 17.1% | 20.8% | -50.3% (active) | 7% (active) | 78.2% | 19.1% | 26.7% | 26.2% | 3.82% (active) | -32.9% (active) | 57.1% | 13.5%
COc1ccc2c(c1)C(=O)/C(=C/c1cccnc1)CC2 | 90.9% | 107% | 106% | 97.5% | 105% | 94.7% | 73.2% | 101% | 94.6% | 105% | 97% | 106% | 87.7% | 109% | 94.2% | 84.2% | 90.5% | 108% | 102%
COc1cc2c(cc1O)CC[C@@H]1[C@@H]2CC[C@]2(C)[C@@H](OCCN(C)C)CC[C@@H]12 | 42.3% | 76.5% | 51.3% | 59.9% | 39.6% | 48.6% | 18.4% | 66.5% | 57.9% | 58.8% | 12.8% | 16.7% | 16.2% | 52.4% | 56.2% | -4.56% (active) | 4.14% (active) | -18.2% (active) | 0.0496% (active)
Clc1ccc2c(NCCCCNc3nc(N4CCOCC4)nc4ccccc34)ccnc2c1 | 59.7% | -43.4% (active) | 26.4% | -9.83% (active) | 4.54% (active) | 71.8% | -25.6% (active) | 14.6% | -54.1% (active) | -46.9% (active) | 38.4% | -58.7% (active) | -58.3% (active) | 86.3% | 43% | -5.21% (active) | -84.5% (active) | 84.9% | -66.2% (active)
C/C1=C\CC[C@@]2(C)O[C@H]2[C@H]2OC(=O)C(CN3CCN(CC4C(=O)O[C@H]5[C@H]4CC/C(C)=C/CC[C@@]4(C)O[C@@H]54)CC3)[C@@H]2CC1 (some centres undefined) | 98.5% | 99.2% | 99.3% | 107% | 107% | 100% | 33.4% | 93.5% | 109% | 98.2% | 60.6% | 101% | 87.1% | 94.6% | 104% | 103% | 90.5% | 83.5% | 93.1%
COc1cc2c(cc1OC)C(Sc1ccc(SC)cc1)c1c(nc(N)c(C#N)c1N)O2 (centres undefined) | -56.1% (active) | -65.7% (active) | -86.9% (active) | -46.3% (active) | -79% (active) | -23.7% (active) | -92.6% (active) | -63.5% (active) | -80.7% (active) | -79% (active) | -75.8% (active) | -67% (active) | -67.4% (active) | -75.9% (active) | -36.6% (active) | -56.3% (active) | -95.3% (active) | -51.2% (active) | -80.6% (active)
